A selection: hits, their analogues and other compounds. The true share with any hit is near 1.4%.
CCHF vOTU inh = CCHFV vOTU protease inhibition; Pep-AMC fluorescence; inhibition, % at 11.5 µM; hit rate 0.55% among 370,000; AID 651958; in the data active = inhibition above about 30%
DUSP3 inh = blocks human VHR1 dual specificity phosphatase. P51452. recombinant VHR phosphatase, pNPP absorbance. inhibition, % at 13.3 µM. hit rate 0.52% among 290,000; in the data active = inhibition above about 50%
Target sequence (P51452 whole entry, looked up): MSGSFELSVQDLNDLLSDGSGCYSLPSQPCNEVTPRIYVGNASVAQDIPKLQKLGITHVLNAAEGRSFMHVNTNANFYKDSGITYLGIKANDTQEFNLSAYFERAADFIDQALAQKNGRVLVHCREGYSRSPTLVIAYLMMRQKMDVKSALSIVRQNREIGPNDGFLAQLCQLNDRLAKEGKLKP
3CLpro inhibitor = SARS-CoV 3CLpro protease inhibition; P0C6X7; recombinant SARS-CoV 3CLpro, quenched FRET peptide cleavage; inhibition, % at 6 µM; hit rate 0.14% among 290,000; in the data active = inhibition above about 12%
MazEF act = activators of E. coli MazEF toxin-antitoxin RNase; FAM/BHQ RNA-DNA oligo cleavage fluorescence, 5 h; P0AE70; AID 504720; activation, % at 20 µM; hit rate 0.32% among 350,000; in the data active = activation above about 50%
Target sequence (P0AE70 whole entry, looked up): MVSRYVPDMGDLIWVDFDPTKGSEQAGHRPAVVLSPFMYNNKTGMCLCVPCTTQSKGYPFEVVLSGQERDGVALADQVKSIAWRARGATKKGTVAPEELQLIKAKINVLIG
BJeLR lethal = kills HRASV12-expressing BJeLR cells; inhibition, % (test concentration not listed); hit rate 0.17% among 300,000; BJeLR (HRASV12) viability, CellTiter-Glo ATP luminescence, 48 h; in the data active = inhibition above about 50%
Each line names hits and unclear results; the compound was inactive in the other large screens.

Cc1cc(C)n(/N=C/c2ccc(C(C)C)cc2)c(=O)c1C#N	DUSP3 inh 50.8
Cc1ccc(/C=C2\SC(=S)N(CC3CCCO3)C2=O)o1 (stereo not drawn)	BJeLR lethal 86
C=CCn1c(O)c(C2=c3ccccc3=NC2=O)c2ccccc21	DUSP3 inh 60
Cc1cccc2cc3c(N)c(C#N)sc3nc12	MazEF act 92
O=C(CSc1nnc(-c2ccccn2)n1-c1ccccc1)c1ccc2c(c1)OCO2	none (no result: DUSP3 inh, 3CLpro inhibitor, MazEF act, BJeLR lethal)
Cc1cccc(C)c1OCc1nnc(SCC(=O)Nc2ccc(N3CCOCC3)cc2)o1	DUSP3 inh 54
O=C(CSc1ccccn1)Nc1ccc2ccccc2c1	none (no result: CCHF vOTU inh, MazEF act)
COc1cc(/C=C2\SC(c3ccc(C)cc3)=NC2=O)ccc1O	none
COc1cc(C(CC(=O)Nc2ncccc2C)N2Cc3ccccc3C2=O)cc(OC)c1OC (stereo not drawn)	DUSP3 inh 53
c1cc(Nc2cccc3nccnc23)c2nccnc2c1	MazEF act 51
COc1ccc(/C=C2/SC(c3ccc(C)cc3)=NC2=O)cc1OC	none
Cc1ccc(C2CCC3(CCC(=O)N3CCOC(=O)Nc3ccc(F)cc3)CC2)cc1 (stereo not drawn)	none (no result: DUSP3 inh, 3CLpro inhibitor, MazEF act, BJeLR lethal)
CNC(=S)N/N=C(\C)c1ccccc1	none
COc1ccc(C2C(C(=O)Nc3ccc(Cl)cc3)CCC(=O)N2c2ccc(OC)cc2)cc1 (stereo not drawn)	none (no result: DUSP3 inh, 3CLpro inhibitor, MazEF act, BJeLR lethal)
COc1ccc(N2C(N)=NC(N)=NC2(C)C)cc1	none
O=C(NC1CCCCC1)C(c1cccnc1)N(C(=O)CCl)c1cccc(Cl)c1 (stereo not drawn)	BJeLR lethal 88.8
O=C(CN1CCN(Cc2ccccc2)C1=O)NCCCN1CCOCC1	DUSP3 inh 50
CCOc1cccc(/C=N/NC(=O)c2cccnc2)c1O	DUSP3 inh 52
Nc1cc(Cl)cc2c1-c1ccc(Cl)cc1C2	MazEF act 65 (no result: DUSP3 inh, 3CLpro inhibitor, BJeLR lethal)
Cc1cc(N2CCN(C(=O)c3ccco3)CC2)n2ncnc2n1	none
Cc1cc(N2CCN(C)CC2)ccc1NC(=O)c1cccc(S(=O)(=O)N2CCc3ccccc3C2)c1	MazEF act 50
O=C(c1ccccc1)N1CCN(c2ccc([N+](=O)[O-])c(NCc3cccnc3)c2)CC1	none
O=C(NCCc1ccccc1)OCc1cn(-c2c(F)cccc2F)nn1	none (no result: DUSP3 inh, 3CLpro inhibitor, MazEF act, BJeLR lethal)
CCOC(=O)[C@@]12CCC3=C1N(CCC3)C(=O)[C@H](CC(=O)NCCC(C)C)C2	none (no result: DUSP3 inh, 3CLpro inhibitor, MazEF act, BJeLR lethal)
Cc1ccc(-c2nnc(SCC(=O)Nc3ccc(Oc4ccccc4)cc3)n2-c2ccc(Cl)cc2)cc1	none (no result: DUSP3 inh, 3CLpro inhibitor, MazEF act, BJeLR lethal)
COc1ccc(N2C(N)=NC(N)=NC23CCCC3)cc1	none
COc1cccc(/C(O)=C2/C(=O)C(=O)N(CCN3CCOCC3)C2c2cccs2)c1 (stereo not drawn)	DUSP3 inh 53
COC(=O)[C@]12C[C@H](CC(=O)NCCCN3CCCC3=O)C(=O)N(Cc3ccc(Cl)cc3Cl)C1=C[C@H](C(C)(C)C)O[C@@H]2C	none (no result: DUSP3 inh, 3CLpro inhibitor, MazEF act, BJeLR lethal)
Cc1ccc(NC2CCCN(C(=O)CCN3CCOCC3)C2)cc1C (stereo not drawn)	DUSP3 inh 53
O=c1oc(/C=C/c2ccco2)nc2sc3c(c12)CCC3	MazEF act 141
Cc1occc1C(=O)N/N=C/c1ccc(-c2ccccc2)cc1	BJeLR lethal 62
O=C(CCc1cn2ccccc2n1)NC1CCCc2c1cnn2-c1ccccc1F (stereo not drawn)	DUSP3 inh 50
CCc1nnc(NC(=O)CCC(=O)N2CCN(Cc3cc(F)ccc3OC)CC2)s1	none
CCCCCCC(=O)NC1CCCCN(Cc2ccccc2C)C1=O (stereo not drawn)	none (no result: DUSP3 inh, 3CLpro inhibitor, MazEF act, BJeLR lethal)
Cc1occc1C(=O)N/N=C/c1ccc2c(c1)OCO2	BJeLR lethal 64
Cc1ccc(NC(=O)C2CC(=O)N/C(=N/N=C/c3ccco3)S2)cc1C (stereo not drawn)	none (no result: CCHF vOTU inh)
c1ccc(N2CCN(Cc3ccnc4ccccc34)CC2)cc1	none
CCC(=O)N(c1ccccc1)C1CCN(C(=O)C(Cc2ccccc2)NC(C)=O)CC1 (stereo not drawn)	none (no result: DUSP3 inh, 3CLpro inhibitor, MazEF act, BJeLR lethal)
c1ccc(-c2nnc(-c3ccccn3)nc2NC2CCCCC2)cc1	BJeLR lethal 66.0
O=C(N/N=C\c1cc(Cl)ccc1O)c1ccc(S(=O)(=O)N2CCCCC2)cc1	DUSP3 inh 64
COc1ccc(/C=C2\SC(=S)N(CCCC(=O)Nc3cc(C)on3)C2=O)cc1OC	MazEF act 150
O=C(Nc1ccccc1)Nc1cccc(-c2nnco2)c1	DUSP3 inh 53.0
COc1ccccc1-n1cnc2cc(NCc3cccs3)ccc21	BJeLR lethal 60.2
COc1ccc([N+](=O)[O-])cc1N(CC(=O)NCCSc1ccc(C)cc1)S(C)(=O)=O	none
CC(=O)c1cc(-c2csc(C=O)c2)c(=O)n2c1CCC2	none (no result: DUSP3 inh, 3CLpro inhibitor, MazEF act, BJeLR lethal)
Oc1[nH]c2ccccc2c1N=Nc1cccc(Cl)c1	MazEF act 362
O=S1(=O)c2ccc(Br)cc2OC[C@@H](c2ccccc2)N1Cc1cn(CCC2OCCO2)nn1	none (no result: DUSP3 inh, 3CLpro inhibitor, MazEF act, BJeLR lethal)
CC(C)c1ccc(NC2CCCN(C(=O)CCN3CCOCC3)C2)cc1 (stereo not drawn)	DUSP3 inh 51
COC(=O)[C@]12C[C@H](CC(=O)N3CCCC3)C(=O)N(Cc3ccco3)C1=C[C@H](COCc1ccccc1)O[C@@H]2C	none (no result: DUSP3 inh, 3CLpro inhibitor, MazEF act, BJeLR lethal)
Cc1cccc2cc3c(N)c(C(=O)Nc4ccc(N5CCOCC5)cc4)sc3nc12	none
Cc1ccsc1C(=O)NN=C1CCCCCC1	DUSP3 inh 53
Nc1cc(Cl)ccc1N1CCCCC1	none
CCN1CCN(CCC(=O)Nc2cc(OC)cc(OC)c2)CC1	DUSP3 inh 51
COc1cccc(-n2nnc3c(=O)n(Cc4c(F)cccc4Cl)cnc32)c1	MazEF act 90.0
CC(C)(Cc1ccc(O)cc1)NC(=O)SCc1ccccc1	DUSP3 inh 51
COC(=O)[C@]12C[C@H](CC(=O)N3CCOCC3)C(=O)N(Cc3ccco3)C1=C[C@H](C(C)C)O[C@@H]2C1CC1	none (no result: DUSP3 inh, 3CLpro inhibitor, MazEF act, BJeLR lethal)
N#Cc1cccc(NC(=O)OCCN2C(=O)CCC23CCC(c2ccccc2)CC3)c1 (stereo not drawn)	none (no result: DUSP3 inh, 3CLpro inhibitor, MazEF act, BJeLR lethal)
Cc1c(C(=O)O)[nH]c2ccc([N+](=O)[O-])cc12	none (no result: BJeLR lethal)
COc1ccc(/C=N\Nc2ccccn2)c(OC)c1	none
CN(Cc1ccccc1)S(=O)(=O)c1cccc(C(=O)OCc2cccc(C(F)(F)F)c2)c1	none (no result: DUSP3 inh, 3CLpro inhibitor, MazEF act, BJeLR lethal)
CCN1CCN(C(=S)c2ccc(OCC(=O)Nc3ccc(OC)cc3)cc2)CC1	MazEF act 58 (no result: DUSP3 inh)
Oc1c(CN2CCN(c3ccccc3)CC2)cc(Br)c2cccnc12	BJeLR lethal 77
CCc1nnc(NC(=O)CSc2nc(-c3ccc(F)cc3)cc(-c3ccccc3)c2C#N)s1	MazEF act 62.6 (no result: BJeLR lethal)
O=C(CSc1cccc(C(F)(F)F)c1)NC(=O)c1ccccc1	DUSP3 inh 50.8
c1coc(-c2nc3ccccc3nc2-c2ccco2)c1	CCHF vOTU inh 51.5
Cc1cc(C(=O)NCCCOC(C)C)c2ccccc2n1	DUSP3 inh 50.3
O=c1c2cc3cc4c(cc3nc2ncn1Cc1cccnc1)OCO4	none (no result: DUSP3 inh, 3CLpro inhibitor, MazEF act, BJeLR lethal)
CCOC(=O)C1CCCN(c2nc3ccccc3nc2C(C#N)C(=O)NCc2ccccc2)C1 (stereo not drawn)	none
O=C(NCCO)c1ccc2nc(-c3ccco3)c(-c3ccco3)nc2c1	CCHF vOTU inh 77.3
COc1ccc(N2CCCC2)c(NC(=O)c2ccc(Br)o2)c1	MazEF act 62.6

Screening data from PubChem.
